Assays:
Test in all cases: DAPPL (digital affinity profiling via proximity ligation, sequencing); 10 mM Tris-HCl pH 7.5, 50 mM NaCl, 1 mM DTT, 4% glycerol, room temperature, 30 min; GST-TFs on glutathione beads, 16-mer random dsDNA library, 0.1% formaldehyde crosslink after washing; high values mean tight binding
[1] = molecular target: T1, FLI1 (Homo sapiens, UniProt Q01543 1-452); details: protein: recombinant; tags: N-terminal GST; dsDNA, one strand shown
T1 sequence: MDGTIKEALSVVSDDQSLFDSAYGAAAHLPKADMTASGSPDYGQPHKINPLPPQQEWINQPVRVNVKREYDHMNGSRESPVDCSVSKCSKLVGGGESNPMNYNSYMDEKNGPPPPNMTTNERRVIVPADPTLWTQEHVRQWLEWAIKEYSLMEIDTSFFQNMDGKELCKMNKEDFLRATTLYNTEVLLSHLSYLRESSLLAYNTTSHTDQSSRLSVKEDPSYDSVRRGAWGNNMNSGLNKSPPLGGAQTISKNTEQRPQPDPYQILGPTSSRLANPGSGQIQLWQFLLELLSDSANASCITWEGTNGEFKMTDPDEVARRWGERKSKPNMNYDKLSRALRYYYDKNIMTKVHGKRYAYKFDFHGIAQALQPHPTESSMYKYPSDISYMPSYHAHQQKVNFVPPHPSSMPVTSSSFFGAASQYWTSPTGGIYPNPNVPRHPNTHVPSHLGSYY
In short: (§1)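 Binding signal is each hexamer's read frequency for a factor divided by its frequency in the tag-only sample. The factors were GST-fused human transcription factors from yeast, captured on glutathione beads, DNA-barcoded and pooled with that sample. Pools were incubated with 200 nmole of a random double-stranded 16-mer DNA library in Tris/NaCl/DTT/glycerol buffer at room temperature for 30 min, then washed, crosslinked with 0.1% formaldehyde, proximity-ligated with BsaI/T4 ligase (1 h, 37 °C), PCR-amplified and sequenced on an Illumina NextSeq500.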

[2] = molecular target: T2, ERG (Homo sapiens, UniProt P11308 1-479); details: protein: recombinant; tags: N-terminal GST; dsDNA, one strand shown
T2 sequence: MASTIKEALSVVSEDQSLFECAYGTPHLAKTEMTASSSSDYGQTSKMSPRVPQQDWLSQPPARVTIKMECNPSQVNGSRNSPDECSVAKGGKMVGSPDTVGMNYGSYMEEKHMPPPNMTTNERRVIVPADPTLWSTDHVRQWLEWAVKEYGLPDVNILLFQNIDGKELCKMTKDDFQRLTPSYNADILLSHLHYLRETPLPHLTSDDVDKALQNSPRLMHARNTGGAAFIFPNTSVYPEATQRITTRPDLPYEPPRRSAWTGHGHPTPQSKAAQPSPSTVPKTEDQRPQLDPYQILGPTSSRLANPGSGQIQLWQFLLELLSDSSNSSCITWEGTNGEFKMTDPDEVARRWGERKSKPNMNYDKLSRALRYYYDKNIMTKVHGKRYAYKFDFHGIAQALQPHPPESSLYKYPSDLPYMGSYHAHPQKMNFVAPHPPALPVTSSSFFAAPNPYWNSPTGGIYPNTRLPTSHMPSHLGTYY
In short: as §1

[3] = molecular target: ELF1 (Homo sapiens, UniProt P32519 1-619); details: protein: recombinant; tags: N-terminal GST; dsDNA, one strand shown
In short: as §1

[4] = molecular target: SPIB (Homo sapiens, UniProt Q01892 1-262); details: protein: recombinant; tags: N-terminal GST; dsDNA, one strand shown
In short: as §1

[5] = molecular target: T3, ELK3 (Homo sapiens, UniProt P41970 1-407); details: protein: recombinant; tags: N-terminal GST; dsDNA, one strand shown
T3 sequence: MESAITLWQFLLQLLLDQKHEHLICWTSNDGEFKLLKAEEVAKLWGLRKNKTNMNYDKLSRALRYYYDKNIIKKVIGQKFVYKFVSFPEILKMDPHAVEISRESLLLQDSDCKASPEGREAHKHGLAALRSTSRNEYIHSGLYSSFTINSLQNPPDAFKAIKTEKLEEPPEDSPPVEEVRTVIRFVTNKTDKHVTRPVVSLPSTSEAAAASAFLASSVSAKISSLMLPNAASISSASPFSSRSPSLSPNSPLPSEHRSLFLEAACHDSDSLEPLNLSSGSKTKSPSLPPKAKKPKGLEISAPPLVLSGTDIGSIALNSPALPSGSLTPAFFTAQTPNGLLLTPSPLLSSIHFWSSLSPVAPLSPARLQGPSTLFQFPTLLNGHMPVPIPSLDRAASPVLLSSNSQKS
In short: as §1

[6] = molecular target: HSF1 (Homo sapiens, UniProt Q00613 1-529); details: protein: recombinant; tags: N-terminal GST; chain copies: 3; dsDNA, one strand shown
In short: as §1

[7] = molecular target: ETV1 (Homo sapiens, UniProt P50549 1-477); details: protein: recombinant; tags: N-terminal GST; dsDNA, one strand shown
In short: as §1

[8] = molecular target: T4, ERF (Homo sapiens, UniProt P50548 1-548); details: protein: recombinant; tags: N-terminal GST; dsDNA, one strand shown
T4 sequence: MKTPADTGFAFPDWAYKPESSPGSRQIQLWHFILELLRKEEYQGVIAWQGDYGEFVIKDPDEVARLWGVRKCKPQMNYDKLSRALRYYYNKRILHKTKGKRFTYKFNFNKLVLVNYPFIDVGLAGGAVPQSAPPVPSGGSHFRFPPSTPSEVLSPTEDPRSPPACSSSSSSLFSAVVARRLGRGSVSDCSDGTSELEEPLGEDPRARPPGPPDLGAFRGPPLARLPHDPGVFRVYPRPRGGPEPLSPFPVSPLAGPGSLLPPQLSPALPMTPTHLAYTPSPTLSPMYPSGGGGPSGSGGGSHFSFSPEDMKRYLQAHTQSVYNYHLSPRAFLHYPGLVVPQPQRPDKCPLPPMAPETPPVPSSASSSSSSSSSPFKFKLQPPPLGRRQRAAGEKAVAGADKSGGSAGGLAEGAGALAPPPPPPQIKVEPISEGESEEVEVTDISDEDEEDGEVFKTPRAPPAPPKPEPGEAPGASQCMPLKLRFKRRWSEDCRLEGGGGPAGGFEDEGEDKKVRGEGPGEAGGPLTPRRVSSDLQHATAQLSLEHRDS
In short: as §1

[9] = molecular target: T5, ETV3L (Homo sapiens, UniProt Q6ZN32 1-361); details: protein: recombinant; tags: N-terminal GST; dsDNA, one strand shown
T5 sequence: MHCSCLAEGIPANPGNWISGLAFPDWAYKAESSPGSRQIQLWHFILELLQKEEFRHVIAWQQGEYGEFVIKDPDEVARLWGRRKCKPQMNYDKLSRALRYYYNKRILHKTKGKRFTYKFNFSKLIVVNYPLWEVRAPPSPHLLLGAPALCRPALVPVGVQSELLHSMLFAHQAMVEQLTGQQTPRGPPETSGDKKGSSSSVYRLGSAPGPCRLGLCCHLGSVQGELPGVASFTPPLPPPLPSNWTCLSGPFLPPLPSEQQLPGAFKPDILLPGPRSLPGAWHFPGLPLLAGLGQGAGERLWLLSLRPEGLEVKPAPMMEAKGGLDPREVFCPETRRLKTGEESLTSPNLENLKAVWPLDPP
In short: as §1

[10] = molecular target: T6, ETV3 (Homo sapiens, UniProt P41162-2 1-143); details: protein: recombinant; tags: N-terminal GST; dsDNA, one strand shown
T6 sequence: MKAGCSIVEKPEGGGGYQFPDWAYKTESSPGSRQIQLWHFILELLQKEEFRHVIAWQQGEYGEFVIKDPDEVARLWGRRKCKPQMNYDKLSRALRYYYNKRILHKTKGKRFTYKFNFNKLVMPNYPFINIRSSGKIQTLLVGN
In short: as §1

ELF1, sequence (P32519 whole entry): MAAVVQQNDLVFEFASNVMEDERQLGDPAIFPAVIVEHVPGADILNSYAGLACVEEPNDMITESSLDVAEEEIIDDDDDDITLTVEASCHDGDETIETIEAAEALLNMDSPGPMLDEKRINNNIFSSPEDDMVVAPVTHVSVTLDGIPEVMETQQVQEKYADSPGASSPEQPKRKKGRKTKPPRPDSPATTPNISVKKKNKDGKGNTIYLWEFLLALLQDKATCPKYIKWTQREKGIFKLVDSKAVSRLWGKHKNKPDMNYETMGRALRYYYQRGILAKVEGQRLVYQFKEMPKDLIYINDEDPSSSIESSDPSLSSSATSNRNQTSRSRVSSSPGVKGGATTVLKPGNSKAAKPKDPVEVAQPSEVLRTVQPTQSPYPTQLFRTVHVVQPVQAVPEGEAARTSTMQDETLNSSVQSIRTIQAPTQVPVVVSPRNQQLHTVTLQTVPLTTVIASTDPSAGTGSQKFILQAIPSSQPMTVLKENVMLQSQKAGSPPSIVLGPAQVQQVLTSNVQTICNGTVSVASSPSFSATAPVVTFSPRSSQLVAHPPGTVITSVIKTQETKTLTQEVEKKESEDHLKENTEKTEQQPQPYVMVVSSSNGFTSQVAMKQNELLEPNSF
SPIB, sequence (Q01892 whole entry): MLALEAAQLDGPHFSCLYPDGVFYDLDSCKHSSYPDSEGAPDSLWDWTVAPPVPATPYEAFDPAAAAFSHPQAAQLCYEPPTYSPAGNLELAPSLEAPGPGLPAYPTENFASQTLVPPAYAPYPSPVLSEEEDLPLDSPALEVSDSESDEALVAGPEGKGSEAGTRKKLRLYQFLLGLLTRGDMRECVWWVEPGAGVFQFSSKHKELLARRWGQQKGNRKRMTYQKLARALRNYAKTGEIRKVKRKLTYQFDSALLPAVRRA
ETV1, sequence (P50549 whole entry): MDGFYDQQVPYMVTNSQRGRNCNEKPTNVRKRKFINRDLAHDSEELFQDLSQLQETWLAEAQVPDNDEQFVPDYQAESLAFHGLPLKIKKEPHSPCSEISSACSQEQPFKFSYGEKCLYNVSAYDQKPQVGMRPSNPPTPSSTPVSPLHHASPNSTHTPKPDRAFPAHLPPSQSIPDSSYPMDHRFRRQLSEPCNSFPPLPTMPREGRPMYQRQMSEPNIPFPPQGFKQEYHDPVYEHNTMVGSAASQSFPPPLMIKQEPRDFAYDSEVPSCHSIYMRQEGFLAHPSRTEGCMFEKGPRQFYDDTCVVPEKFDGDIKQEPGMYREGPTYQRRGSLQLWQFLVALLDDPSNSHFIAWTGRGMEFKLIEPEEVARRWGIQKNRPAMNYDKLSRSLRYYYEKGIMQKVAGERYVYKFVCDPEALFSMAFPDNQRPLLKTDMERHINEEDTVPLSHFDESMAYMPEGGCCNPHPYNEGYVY
HSF1, sequence (Q00613 whole entry): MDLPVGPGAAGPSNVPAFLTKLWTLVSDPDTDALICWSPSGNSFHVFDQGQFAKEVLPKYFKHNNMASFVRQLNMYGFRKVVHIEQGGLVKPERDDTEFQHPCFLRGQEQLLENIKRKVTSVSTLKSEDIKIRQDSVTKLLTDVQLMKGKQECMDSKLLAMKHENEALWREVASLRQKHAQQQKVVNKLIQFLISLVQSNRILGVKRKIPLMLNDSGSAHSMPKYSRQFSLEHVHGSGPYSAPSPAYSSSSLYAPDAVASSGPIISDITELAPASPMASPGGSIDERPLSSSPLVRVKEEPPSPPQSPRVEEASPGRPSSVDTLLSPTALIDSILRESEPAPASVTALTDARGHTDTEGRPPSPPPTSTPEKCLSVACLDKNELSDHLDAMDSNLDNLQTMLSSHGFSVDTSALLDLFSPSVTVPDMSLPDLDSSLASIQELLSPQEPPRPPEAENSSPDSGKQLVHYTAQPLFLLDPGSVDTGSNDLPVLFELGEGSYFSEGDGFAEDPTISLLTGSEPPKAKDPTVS

CTCGGG was tested, and the binding signal [1] was 1.06 fold enrichment (6-mer frequency, TF over GST control), the binding signal [2] was 1.03 fold enrichment (6-mer frequency, TF over GST control) and the binding signal [3] was 1.09 fold enrichment (6-mer frequency, TF over GST control). For the same sequence, the binding signal [4] was 1.03 fold enrichment (6-mer frequency, TF over GST control), the binding signal [5] was 1.05 fold enrichment (6-mer frequency, TF over GST control) and the binding signal [6] was 1.04 fold enrichment (6-mer frequency, TF over GST control). For the same sequence, the binding signal [7] was 1.03 fold enrichment (6-mer frequency, TF over GST control), the binding signal [8] was 1.02 fold enrichment (6-mer frequency, TF over GST control) and the binding signal [9] was 1.09 fold enrichment (6-mer frequency, TF over GST control). For the same sequence, the binding signal [10] was 1 fold enrichment (6-mer frequency, TF over GST control).

— article PMC7862700, “An all-to-all approach to the identification of sequence-specific readers for epigenetic DNA modifications on cytosine”
